# Results from the supplement of paper PMC12636033.
# ± gives the standard deviation of the averaged measurements. The full ranking holds about 33,000 sequences; the median of “E-score (rank enrichment, -0.5 to 0.5)” is about -0.0043, and the highest 2% start at about 0.24. Only a selection was taken, and the highest values are over-represented in it overall.
# Test system: 2Sp-muMax20 (muMax20 with two 2,6-bis(methyl)pyridine Cys staples)
# Assay: PBM 8-mer E-score (E-score (rank enrichment, -0.5 to 0.5)); higher = stronger preferential binding
# Description: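 Protein binding microarray (universal PBM chip covering all 10-mers in fixed probe flanks) with chemically synthesized human Max(13-93) bHLH-LZ analogs (not full-length Max) bearing noncanonical residues (hArg, Tha, Aib, Nle at 65) and aromatic Cys staples. Read-out per 8-mer (and its reverse complement): E-score (rank-based enrichment, -0.5 to 0.5) and Z-score of median probe intensity.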
row,Sequence,PBM 8-mer E-score
1,CGGGCCCG,-0.0343 ± 0.1
2,ATCATGTC,0.25 ± 0.02
3,CTCTAGTA,0.125 ± 0.045
4,GCCCCAAC,0.267 ± 0.013
5,GAGTCTAC,-0.125 ± 0.044
6,ATTTACGA,0.0937 ± 0.12
7,ATATGTAA,0.0958 ± 0.035
8,GATCCGAC,-0.198 ± 0.026
9,ATTTAATA,0.243 ± 0.0082
10,ACTTGATG,0.0152 ± 0.0016
11,GGCGTGCA,0.11 ± 0.047
12,CGGGTACC,-0.168 ± 0.059
13,GTATCTCA,0.17 ± 0.075
14,ATTAATGA,0.276 ± 0.074
15,AACGTTGG,-0.0574 ± 0.07
16,ACACGTGA,0.412 ± 0.034
17,AAGCTGAA,0.104 ± 0.047
18,GATGTATA,0.107 ± 0.023
19,AAAAGCGA,0.147 ± 0.046
20,CATGCATC,0.081 ± 0.025
21,GACAGATC,0.0282 ± 0.0066
22,TTATTAAA,0.166 ± 0.054
23,ACCTCCAC,-0.105 ± 0.0033
24,GTCGCGAA,-0.143 ± 0.017
25,CCACCCGG,-0.213 ± 0.012

row,Sequence,PBM 8-mer E-score
1,ATTACCCC,0.169 ± 0.065
2,CTAATTAA,0.0684 ± 0.14
3,ATGCGCAT,0.335 ± 0.061
4,TACCTCGA,-0.079 ± 0.12
5,ATTAATGC,0.14 ± 0.0056
6,GCCCACCA,0.078 ± 0.038
7,ACATAGTA,0.118 ± 0.076
8,AAGAGACA,0.252 ± 0.042
9,ATATTATA,0.268 ± 0.047
10,CACTATAC,0.25 ± 0.013
11,GGATTGCC,-0.202 ± 0.012
12,CCACACTC,0.00608 ± 0.081
13,AGACCGTG,-0.2708 ± 0.0017
14,GTATAAAA,0.278 ± 0.035
15,GGCAGTAC,0.105 ± 0.086
16,AGTGCACA,-0.000545 ± 0.11
17,ACGTGTGA,0.113 ± 0.061
18,GTATATAA,0.125 ± 0.0038
19,ACACGTGT,0.421 ± 0.015
20,ACATATCA,0.299 ± 0.0056
21,AATAATGC,0.143 ± 0.1
22,AAAATGAG,0.267 ± 0.012
23,CCACATAA,0.0944 ± 0.027
24,ACGTGTGC,0.238 ± 0.029
25,CCTGGCTC,-0.193 ± 0.028

row,Sequence,PBM 8-mer E-score
1,AAAAAGGC,0.00635 ± 0.045
2,CTATATAA,0.157 ± 0.081
3,GAATGCTA,-0.14 ± 0.023
4,AACGTGAG,0.0157 ± 0.023
5,TATCCCCA,0.239 ± 0.014
6,GAACGTGA,-0.0484 ± 0.032
7,ATATTTCC,0.0705 ± 0.11
8,AGAGCACG,0.134 ± 0.077
9,CGTGGGTC,0.00478 ± 0.056
10,AATCACAG,-0.0564 ± 0.011
11,AACACGTA,0.0789 ± 0.055
12,GGCAACGA,-0.123 ± 0.0029
13,AGAAATCT,0.0669 ± 0.11
14,CCTACACG,-0.0918 ± 0.0064
15,TCGATACA,0.197 ± 0.0083
16,GAGACAAC,0.00299 ± 0.013
17,AGTTCCAA,-0.0402 ± 0.057
18,GTACATAA,0.171 ± 0.011
19,ATATGGGG,0.239 ± 0.024
20,CATTCTAA,0.00098 ± 0.075
21,ATAACCAG,0.0292 ± 0.0095
22,AACATAAG,0.0487 ± 0.042
23,CTCGCCGC,-0.0225 ± 0.15
24,ACCAAATG,-0.043 ± 0.09
25,GTGATGCA,0.186 ± 0.078

row,Sequence,PBM 8-mer E-score
1,GCAACGGC,-0.147 ± 0.018
2,GACATAAC,0.146 ± 0.026
3,ACAATAAC,0.0634 ± 0.07
4,CGCGCCAC,0.0139 ± 0.054
5,CAGCATGA,0.131 ± 0.046
6,GGGAGTTA,0.245 ± 0.029
7,AATCTAAA,0.0534 ± 0.04
8,ATCGTAAG,-0.0242 ± 0.048
9,CCGGCGGC,-0.269 ± 0.029
10,AGTAGAAC,0.0268 ± 0.014
11,ACGTGGAA,0.188 ± 0.014
12,ATTACTAC,0.256 ± 0.011
13,CGACAATA,0.0335 ± 0.093
14,CTAAGCTA,-0.0343 ± 0.0085
15,AGCCACGG,-0.2315 ± 0.00033
16,AATATATG,0.303 ± 0.0091
17,GCTAGCTA,-0.00454 ± 0.02
18,ATGGAGGG,0.168 ± 0.038
19,AAATATGG,0.18 ± 0.0044
20,ACAGATGG,0.0291 ± 0.022
21,CAAACATG,0.157 ± 0.079
22,AATGTACG,0.0758 ± 0.021
23,ACATGCAT,0.333 ± 0.0087
24,ATTAGGTA,0.0384 ± 0.028
25,GACATGAC,0.00058 ± 0.047

row,Sequence,PBM 8-mer E-score
1,CGCGTGTA,0.238 ± 0.04
2,AGATACCC,0.264 ± 0.0095
3,CCCCTTCA,0.248 ± 0.1
4,AGGTGTCG,-0.0243 ± 0.082
5,ATCACCAT,0.103 ± 0.052
6,ACCGCCCC,0.132 ± 0.0083
7,CCAGAAAA,-0.0128 ± 0.11
8,CGAGTAAG,0.0344 ± 0.035
9,ATATATCG,0.0892 ± 0.031
10,ACCCAGCA,-0.107 ± 0.015
11,AAGGCCTG,-0.212 ± 0.061
12,ACCGATCA,-0.0856 ± 0.019
13,CCACTATA,0.183 ± 0.0029
14,AATGTGGT,0.0284 ± 0.063
15,GTATGTAA,0.236 ± 0.055
16,ACATCGAG,0.0846 ± 0.046
17,AGATACCA,0.171 ± 0.03
18,TATCGACA,-0.0261 ± 0.032
19,ATGTAATC,0.236 ± 0.023
20,TCTATACA,0.111 ± 0.0021
21,CACCGATA,-0.0537 ± 0.018
22,ATAACAGG,-0.0186 ± 0.03
23,ACCAGCAG,-0.0797 ± 0.013
24,GTGTCATA,0.248 ± 0.042
25,GCCCATAA,-0.0636 ± 0.086

row,Sequence,PBM 8-mer E-score
1,ATAACTTC,0.0494 ± 0.033
2,AATGAATC,-0.0131 ± 0.0047
3,ATTGGGGG,-0.0095 ± 0.0052
4,AGGTGGAG,-0.0381 ± 0.055
5,AATATACA,0.272 ± 0.012
6,TCTTATAA,0.193 ± 0.04
7,CGTGCACG,0.338 ± 0.0045
8,AAGGTTTA,-0.18 ± 0.048
9,TGTATGAA,0.0767 ± 0.054
10,AAGGTCAT,-0.149 ± 0.0067
11,AACCCTTC,0.0889 ± 0.037
12,AAAGGCCC,-0.012 ± 0.043
13,GCTTTTTA,0.303 ± 0.013
14,ATATAACA,0.184 ± 0.057
15,CGACATCG,-0.164 ± 0.033
16,CCACGTGA,0.358 ± 0.053
17,GTCTGGAA,-0.0499 ± 0.016
18,ACGTGGAT,0.2668 ± 0.0015
19,AAGCATGT,0.208 ± 0.059
20,TCAATGGA,-0.0717 ± 0.0065
21,GATGCGCC,-0.0256 ± 0.014
22,CGTGCACA,0.102 ± 0.071
23,CCCAGCCG,-0.207 ± 0.031
24,CGATAAGC,-0.0518 ± 0.16
25,GAAATCAC,0.142 ± 0.072

row,Sequence,PBM 8-mer E-score
1,GCATGATA,0.226 ± 0.0026
2,AAAACGGC,0.295 ± 0.024
3,ATTCGCCC,0.0547 ± 0.0036
4,AATAATAC,-0.0356 ± 0.042
5,AGCATGAG,0.121 ± 0.064
6,TCCCCAAA,0.256 ± 0.079
7,GCCATCAA,0.193 ± 0.0031
8,CTTGTACA,0.192 ± 0.026
9,GCGCTCCC,-0.0536 ± 0.052
10,CTATTGCC,-0.045 ± 0.019
11,ACCACGGT,-0.234 ± 0.057
12,CCTTTTTA,-0.0668 ± 0.03
13,CCCCTTCC,-0.00527 ± 0.1
14,AGCGGATC,-0.0391 ± 0.022
15,ACCGAAAA,-0.0179 ± 0.15
16,GGCAACAC,0.0268 ± 0.038
17,GTATGAGA,0.124 ± 0.0095
18,AACCACGA,0.118 ± 0.035
19,AATTATAG,0.148 ± 0.082
20,ATTCAGAC,-0.0466 ± 0.061
21,CCATGTAG,0.148 ± 0.0044
22,CCTTTTCA,0.29 ± 0.03
